# Experimental data from ChEMBL document CHEMBL4513216, “Probing the Open Global Health Chemical Diversity Library for Multistage-Active Starting Points for Next-Generation Antimalarials” (ACS Infect Dis, 2020).
# The whole screen tested about 69,000 compounds, of which about 8,600 (12%) showed an effect of 50% or more. Many of the other results were omitted from the sample, so strong results are more common in it than they were.
# Test system: Plasmodium berghei
# Assay: Screen against P. berghei liver stage (PbLuc), transformed with Luciferase, at 10uM
# Format: functional, HepG2
# Conditions: tested at 10 uM
row,Structure (SMILES),INHIBITION
1,O=c1nc(CNc2ccccc2)[nH]n1Cc1ccccc1,-31.6%
2,CC(C)N1CCCC(C(=O)N2CCN(c3nsc4ccccc34)CC2)C1 (stereo unspecified),58.5%
3,c1cc(CN2C[C@H](OCC3CCOCC3)[C@H]3COC[C@H]32)cs1,9.65%
4,COc1ccccc1CNC(=O)CN(C)C(C)c1nccs1 (stereo unspecified),-45.6%
5,Cc1ccc(OCCCNC(=O)CN(C)c2ccc(C#N)cn2)cc1,49.3%
6,CC(CCc1ccccc1F)C(=O)NS(=O)(=O)N(C)C(C)C (stereo unspecified),80.9%
7,COc1ccc(CN2CCC(c3nccnc3-n3ccnc3)CC2)cc1,35.2%
8,Cc1noc(C)c1C(=O)N1CC[C@]2(C[C@@H](OCc3cccnc3)CO2)C1,10.1%
9,CC(=O)NCC1CCC2(CCN(c3ncc(C)cn3)CC2)O1 (stereo unspecified),-4.21%
10,CCOC(=O)c1cnn(-c2cc(Oc3ccccc3C)ncn2)c1N,-35.9%
11,CS(=O)(=O)N1CCCC(Cc2cncc(-c3ccccc3C(=O)O)n2)C1 (stereo unspecified),-1.85%
12,c1cnc(C2CCCN2c2cnccn2)cn1 (stereo unspecified),42.4%
13,CSCC(C)NCc1ccc2[nH]c(C)c(C)c2c1 (stereo unspecified),76.9%
14,CCC(CC)C(=O)NS(=O)(=O)c1ccc(C#N)cc1C(F)(F)F,11.9%
15,CN(C)Cc1cccc(-c2cccnc2C(=O)NCc2cn(C)cn2)c1,51%
16,c1cnc2c(c1)cc([C@H]1CCCO1)n2CCN1CCCC1,17.1%
17,Cn1cc(-c2cnc3n2CCC32CCN(S(=O)(=O)C3CC3)CC2)cn1,63.1%
18,Cc1cc(C)n(-c2ccc(N3CCC(O)CC3)nc2)n1,50.5%
19,CC(=O)NCc1nnc2n1CCN(c1ncnc3c1CCC3)CC2,56.1%
20,O=C(c1cn[nH]c1)N1CCC2(CCCN(Cc3ccc(F)c(F)c3)C2)C1 (stereo unspecified),25.8%
21,c1ccc(CN2CCOC3CNCC[C@H]32)cc1 (stereo partly specified),55.5%
22,CCOC(=O)CNC(=O)N1CCC(OC)c2ccccc2N(C)C(=O)C1 (stereo unspecified),29.8%

row,Structure (SMILES),INHIBITION
1,Cc1cnccc1N1CCCN(C(=O)CCCn2ccnc2C)CC1,-2.48%
2,Cc1cnn(CCNCc2c(C)nn(C)c2Cl)c1,19.2%
3,Cc1cc(C2CCCN2Cc2nc3c(cnn3C)c(=O)[nH]2)on1 (stereo unspecified),27.6%
4,CCN1CCN(CCCNC(=O)c2cc3ccc(C)cc3nc2C)CC1,37.2%
5,O=C(NCC(Cc1cccc(F)c1)N1CCCC1=O)C1CCCC1 (stereo unspecified),0.923%
6,CN(Cc1noc(C(C)(C)C)n1)CC1CCN(CCO)CC1,37.5%
7,Cc1cnn(CC2CCCN2Cc2cc(=O)n3cccc(C)c3n2)c1 (stereo unspecified),42.9%
8,c1c2c(nn1CC1CCOCC1)C(CNC1CCOCC1)OCC2 (stereo unspecified),-44.2%
9,Cc1ncoc1C(=O)N1C[C@H]2CCC[C@@]2(COCc2cccnc2)C1,60.1%
10,O=C(Cc1cccc(F)c1)N1C[C@H]2CN(Cc3ccccn3)C[C@H]2C1,9.97%
11,Cc1cc(Cc2ccccc2)cc(C2CCCNC2)n1 (stereo unspecified),28.5%
12,CC1CN(CC(=O)N2CCCC2)CCN1c1ccc2nncn2n1 (stereo unspecified),7.67%
13,CCc1noc(C(C)N(C)CC(=O)Nc2cccc(C)c2C)n1 (stereo unspecified),41.4%
14,CNc1cc(N2CCCC2CNCc2csc(C(C)C)n2)ncn1 (stereo unspecified),46.2%
15,COc1ccccc1CN1CCCC(Cc2nccnc2N)C1 (stereo unspecified),21.1%
16,c1ccc(CN2CCc3ncnc(-c4ccoc4)c3CC2)nc1,12.4%
17,CCc1cnc(N)nc1NCCN1CCCCC1,5.14%
18,Cc1ccc(C(=O)NS(=O)(=O)c2ccccc2Cl)c(=O)[nH]1,35.9%
19,CNC(=O)c1cc(NC(=O)NC2CC2)ccc1F,-0.514%
20,Cc1ccc(CNC(=O)CN2CCOC(Cn3cncn3)C2)s1 (stereo unspecified),5.03%
21,CC(Cn1ccnc1)NC(=O)N1CCN(Cc2cccnc2)CC1 (stereo unspecified),31.8%
22,CC1CCC(NC(=O)CNC2(c3ccc(F)cc3)CCOCC2)CC1 (stereo unspecified),12.8%

row,Structure (SMILES),INHIBITION
1,CC(C)CN1CC2(CCN(C(=O)c3cnccn3)CC2)CC1=O,-33%
2,COCCN1C[C@@H](C)[C@@]2(COCCN(C(=O)c3cccc(C)n3)C2)C1,-10.5%
3,Cc1nnc(NC(=O)CN2CCCC(c3ccn[nH]3)C2)s1 (stereo unspecified),47.1%
4,CC(CNCc1ccc(Cl)cc1)Oc1ccccn1 (stereo unspecified),11.4%
5,O=C(CCNc1ncccn1)Nc1ccc(Cn2cncn2)cc1,-4.56%
6,COc1ccc(-n2cc(CNC(=O)c3ccccn3)nn2)cc1,-15.9%
7,CCc1nncn1CCNC(=O)N1CCCC(Cc2nccn2C)C1 (stereo unspecified),17.6%
8,CC(NC(=O)NC1CCN(Cc2ccncc2)CC1)c1cccc(F)c1 (stereo unspecified),13%
9,CNC(=O)[C@@H]1C[C@H]2CN(c3ncccn3)C[C@H]2N1C(C)C,24.6%
10,CC(C)C(=O)NCC(=O)NCC1CCN(c2cnn(C)c(=O)c2)CC1,26.1%
11,Cc1ccccc1C(=O)N1C[C@@H]2COC[C@]2(COCc2cccnc2)C1,1.9%
12,CCC(=O)Nc1ccc2c(c1)C1(CCOCC1)CN2CCOC,55.7%
13,Cc1cc(C(=O)N2C[C@@H]3COC[C@]3(CN(C)C)C2)c(C)o1,25.1%
14,COc1cc(-c2cc(OC)c(OC)c(OC)c2)ncn1,-7.79%
15,c1ccc2sc(N3CCCC4(CCOC4)C3)nc2c1 (stereo unspecified),-50.5%
16,CC(C(=O)NCc1ccc(N2CCCCC2)nc1)n1cncn1 (stereo unspecified),7.12%
17,CNc1nccnc1C1CN(Cc2ccc(OCC(=O)O)cc2)CCO1 (stereo unspecified),26.7%
18,O=C(NC1CCN(C2CC2)CC1)c1cn(-c2ccc(Cl)cc2)nn1,-6.51%
19,FC(F)(F)CCc1ccnc(N2CCN(Cc3ccncc3)CC2)n1,-0.178%
20,Cc1cnc2[nH]c(C(F)(F)F)c(CN3CCCC(CO)C3)c2c1 (stereo unspecified),50.8%
21,CCOC(=O)CCC(=O)N1CCC(Oc2ccc(C(F)(F)F)cn2)CC1,32.4%
22,CC(C)S(=O)(=O)NC(=O)CC(c1ccccc1)C(F)(F)F (stereo unspecified),31.3%

row,Structure (SMILES),INHIBITION
1,O=C(c1cccc(F)c1)N1CC[C@H]2[C@H]1CCN2CC1CCOCC1,59%
2,CCc1ccc(C(=O)N2CCCC2c2c(C)nn(C)c2OC)o1 (stereo unspecified),-11.2%
3,OCC1CCCCN1c1ccc(-c2nc(-c3ccccc3F)no2)cn1 (stereo unspecified),91.8%
4,CN1CCCN(C(=O)c2ccnn2-c2ccc3ccccn23)CC1,53.9%
5,N[C@@H]1c2ccccc2C2(CCN(c3ncccc3C(F)(F)F)CC2)[C@H]1O,86.6%
6,O=C(Cc1csc(-c2ccccc2F)n1)NCc1ccc(C(=O)O)cc1,2.61%
7,CC1CCN(S(=O)(=O)N2CCC(Oc3cnccn3)CC2)CC1,19.6%
8,CN(C)CC(=O)N1CCc2cccc(S(=O)(=O)N3CCOCC3)c2C1,21.2%
9,O=c1[nH]cc(N2CCOCC2)c(=O)[nH]1,-56.8%
10,c1cc(CO[C@@H]2CC[C@H]3[C@H]2OCCN3CC2CCOCC2)ccn1,68.8%
11,Cc1ccc(C(=O)N2CCc3ccc(=O)n(CCN(C)C)c3CC2)o1,-17.2%
12,CC(=O)NS(=O)(=O)c1ccc(F)cc1C(F)(F)F,35%
13,CCn1ccnc1CN1CCCC1c1noc(C2CC2)n1 (stereo unspecified),40.9%
14,C=C(C)COc1ccc(C(=O)N(C)C(C)c2ccon2)cc1 (stereo unspecified),-1.38%
15,O=C1CCCC2=Nc3nonc3NC(c3ccc(F)cc3F)C12 (stereo unspecified),-37.6%
16,Cc1ccccc1C1(C(=O)NCCN(C)C)CCOCC1,18.9665%
17,Cc1cccc(CN2C(=O)CC[C@@H]3[C@H]2CCN3Cc2ccc(C)s2)n1,33.5%
18,COc1ccc2c(c1)c(-c1nc(C)ncc1CN)cn2C,27.6%
19,Cc1cc2ccncc2n1CC1(O)CCN(C(=O)c2cccnc2)CC1,9.98%
20,CC(=O)N1CCN(Cc2ccccn2)CC2(CC(=O)N(C)C2)C1 (stereo unspecified),14.1%
21,CC(C)NC(=O)NCCCc1cccc(F)c1,12.2%
22,COCC(=O)N1CCC(c2nccnc2Oc2cccnc2C)CC1,50.4%

row,Structure (SMILES),INHIBITION
1,Cc1cc(F)cc(CN2CCCn3nc(CNS(C)(=O)=O)cc3C2)c1,24.9%
2,Cc1cc(C(NC(=O)CNS(C)(=O)=O)C(C)C)c(C)s1 (stereo unspecified),22.3%
3,Cc1ccc(N2C[C@H](O)[C@@H](N3CCN(c4ccccn4)CC3)C2)nn1,6.29%
4,CS(=O)(=O)N1CCC(NC(=O)COc2ccc(Br)cc2Cl)CC1,45.1%
5,O=S(=O)(C1CC1)N1CCC2(CCN(Cc3nccs3)CC2)CC1,-12.1%
6,CCN1C(=O)CCC12CCCN(Cc1nccs1)CC2 (stereo unspecified),59.7%
7,Cc1nc[nH]c1CN1CCOC(c2ccc(Cl)c(Cl)c2)C1 (stereo unspecified),69.4%
8,CN(Cc1ccc(F)cc1)C(=O)Nc1cccnc1N1CCCC1,-2.33%
9,COc1ccc(OC)c(CNC2CCCc3nc(N(C)C)ncc32)c1 (stereo unspecified),37.6%
10,N#Cc1c(Cl)nsc1NCc1ccnc(OCC(F)(F)F)c1,81.7%
11,COc1cc(CSc2nnc(N)n2C2CC2)ccc1SC,0.348%
12,Cc1occc1C(=O)N1C[C@H]2CCCC(OCc3cccnc3)[C@H]2C1 (stereo partly specified),30.3%
13,Cc1nc(C)n(C2CCCN(C(=O)c3csc(C)n3)C2)n1 (stereo unspecified),14.4%
14,CN(C)c1ncccc1C(=O)N1CCc2c(ncn2C2CC2)C1,-10.785%
15,O=C(c1ccnnc1)N1CC[C@H]2[C@H]1CCN2S(=O)(=O)C1CC1,63.1%
16,Clc1cncc(N2CCCC2c2nnc3n2CCCCC3)n1 (stereo unspecified),-22.4%
17,NC1CCCCN(Cc2cc(C3CCCCC3)no2)C1 (stereo unspecified),57.8%
18,Cc1n[nH]c(C)c1S(=O)(=O)N1CCC(Oc2ccccc2F)CC1,1.62%
